# IL1B secr inh: qHTS for Inhibitors of Inflammasome Signaling: IL-1-beta AlphaLISA Primary Screen; THP-1 LPS/ATP IL-1B secretion, AlphaLISA, 16 h; active compounds read low; activity change, % at 57.5 µM; 360,000 compounds, 4.7% hits; in the data active = activity change below about -50%; inconclusive = mostly about -30% to -49%
#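 Secreted IL-1B measured by AlphaLISA bead assay after 16 h compound exposure of THP-1 cells; compounds (final up to 57.5 uM) added 1 h before LPS (250 ng/mL) and ATP (1.25 mM) stimulation; lower signal means less secretion.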
# D3 antag: qHTS of D3 Dopamine Receptor Antagonist: qHTS | D(3) dopamine receptor (Homo sapiens), P35462 | D3R cells, DiscoveRx beta-arrestin luminescence, antagonist mode; active compounds read low | max response, negative = inhibition, % | 360,000 compounds, 2.5% hits | AID 652054, 2013; in the data active = max response below about -50%; inconclusive = no clear call, values can overlap the other calls
# Target sequence (P35462 whole entry, looked up): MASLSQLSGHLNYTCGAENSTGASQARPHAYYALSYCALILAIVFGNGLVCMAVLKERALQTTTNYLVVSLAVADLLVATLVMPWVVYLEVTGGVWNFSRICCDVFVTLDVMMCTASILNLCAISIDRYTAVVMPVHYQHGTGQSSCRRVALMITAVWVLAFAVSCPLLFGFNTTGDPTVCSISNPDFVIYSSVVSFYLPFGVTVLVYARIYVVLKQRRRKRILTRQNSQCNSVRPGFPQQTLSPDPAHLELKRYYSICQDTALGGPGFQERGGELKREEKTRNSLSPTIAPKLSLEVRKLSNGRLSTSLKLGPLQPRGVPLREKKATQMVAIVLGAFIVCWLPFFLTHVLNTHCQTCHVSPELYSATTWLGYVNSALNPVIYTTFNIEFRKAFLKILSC
#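 Cells plated overnight at 1500 cells/well, then exposed to library compounds with dopamine controls for 90 minutes at 37 degrees C. DiscoveRx reagent added for 30–60 minutes at room temperature; luminescence read, quantitative HTS format.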
# DT40 TDP1 no CPT: qHTS for Inhibitors of human tyrosyl-DNA phosphodiesterase 1 (TDP1): qHTS in cells in absence of CPT; DT40 Tdp1-/- hTDP1 cells, no CPT, ATP luminescence, 48 h; Potency, µM (top dose mostly 46.2 µM), actives largely listed as inhibitors; 420,000 compounds, 15% hits; AID 686978, 2013; note: nearly all actives have a fitted effect of over 55% in size
#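 A cellular qHTS used chicken DT40 cells lacking endogenous Tdp1 but carrying stably transfected human TDP1. Compounds were applied without camptothecin, and cell growth kinetics were judged by ATP-dependent luminescence after ≥48 hr.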
# ClpP mod: qHTS Assay for Activators of ClpP; ATP-dependent Clp protease proteolytic subunit (Bacillus subtilis (strain 168)), P80244; Potency, µM (top dose mostly 57.5 µM); purified B. subtilis ClpP, FRET peptide cleavage, 20 min; 340,000 compounds, 1.9% hits; active = well fitted falling curve with a large enough effect; inconclusive = small, poorly fitted or top-dose-only effect; inactive = no such curve, though single readings can be large or run the other way; note: the source files actives as falling curves though it sought activators and does not explain the sign; nearly all actives have a fitted effect of over 65% in size
# Target sequence (P80244 whole entry, looked up): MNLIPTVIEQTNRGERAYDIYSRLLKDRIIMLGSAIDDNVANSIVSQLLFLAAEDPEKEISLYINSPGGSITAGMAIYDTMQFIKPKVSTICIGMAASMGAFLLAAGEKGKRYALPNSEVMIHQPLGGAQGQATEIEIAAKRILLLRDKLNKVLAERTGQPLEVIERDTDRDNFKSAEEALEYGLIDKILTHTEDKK
#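 FRET quenching reversal measured ClpP activation: 10 microg/mL B. subtilis ClpP at pH 8 with the FRET-FV decapeptide, read at 430 nm after 320 nm excitation. The 20-min minus 0-min signal was scaled between DMSO/no-enzyme wells and ADEP (5.8 microM final).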
# DT40 TDP1 CPT: qHTS for Inhibitors of human tyrosyl-DNA phosphodiesterase 1 (TDP1): qHTS in cells in presence of CPT; 420,000 compounds, 12% hits; Potency, µM (series often up to 46.2 µM), most hits filed as inhibitors; chicken DT40 Tdp1-/-;hTDP1 cells + 20 nM CPT, ATP luminescence, 48 h; note: nearly all actives have a fitted effect of over 55% in size
#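 Chicken DT40 Tdp1-/- cells stably complemented with human TDP1 were seeded at 400 cells/well in medium containing 20 nM camptothecin, exposed to pin-transferred compounds, and grown at 37 °C for at least 48 hr. Viability was read as ATP luminescence.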
# DRD3 agonist: qHTS of D3 Dopamine Receptor Agonist: qHTS; max activation, %; D(3) dopamine receptor (Homo sapiens), P35462; D3R DiscoveRx beta-arrestin cells, luminescence, 90 min; 410,000 compounds, 0.58% hits; in the data active = max activation above about 30%
#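 Agonist mode: compounds and dopamine controls were applied to plated cells for 90 min at 37 degrees C after an overnight attachment at 1500 cells/well. Luminescent read-out followed 30 - 60 minutes at room temperature with DiscoveRx detection reagent.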
# A number is an active result; - = inactive; ? = inconclusive; . = no result shown. In the library only some 21% were active in any assay of this set; here they are far more common. Unless noted, calls come from the whole dose curve; as a rule, active = well fitted inhibition curve with a large enough effect; inconclusive = small, poorly fitted or top-dose-only effect; inactive = flat fitted curve, though single readings scatter.
SMILES,IL1B secr inh,D3 antag,DT40 TDP1 no CPT,ClpP mod,DT40 TDP1 CPT,DRD3 agonist
CN(CC1COCCO1)C(=O)c1cnn(-c2ncc3c(n2)-c2ccccc2CCC3)c1C1CC1 (configuration not stated),.,.,?,.,-,.
COc1ccccc1C(=O)CC(=O)C(=O)Nc1cccc([N+](=O)[O-])c1C,-,-,12µM,-,16µM,-
COc1ccc(Br)cc1/C(C)=N/NC1=NCCN1,-76.2,-52.0,14.6µM,-,8.2µM,-
Cc1cc2cc(CCNC(=O)c3ccc(C)c([N+](=O)[O-])c3)c(=O)[nH]c2cc1C,-,-,13µM,-,?,-
Cc1c(C(=O)N(Cc2ccc(N(C)C)cc2)CC2CCCO2)oc2ccccc12 (configuration not stated),?,-,23.1µM,-,23.1µM,-
CCN1CCc2c(sc(NC(=O)c3ccc(S(=O)(=O)N4CCOCC4)cc3)c2C(=O)OC)C1,-,-,?,-,8.2µM,-
CC1(C(=O)NCc2cccc3ccccc23)CCN1C(=O)Cc1ccc(-c2ccccc2)cc1 (configuration not stated),-104,-,?,-,?,-
CCCc1noc(-c2ccc(NCc3ccccc3OC)c([N+](=O)[O-])c2)n1,.,.,7.3µM,-,10µM,-
CC(C)(C)N(Cc1ccccc1)C(=O)COC(=O)c1ccc(S(=O)(=O)N2CCOCC2)cc1,-,-,-,-,?,-
Cc1cc(N=Cc2c(O)n(-c3cccc(Cl)c3)c(=O)c3ccccc23)no1,-,-,21µM,-,12µM,-
CC1(OC(=O)CCc2ccccc2)C(=O)C=C2C=C(c3ccc(C#N)cc3)N(CC3CC3)C=C2C1=O (configuration not stated),-,-,?,-,15µM,-
Cc1ccc(C)c(NC(=O)c2cnn(-c3ccc(F)cc3F)c2C2CCNCC2)c1,.,.,9.2µM,-,20.6µM,-
Cc1ccccc1NC1=C(Cl)C(=O)N(C2CCCCC2)C1=O,-93.3,-,?,-,?,-
COc1ccc(-c2csc(NC(=S)NC(=O)c3cccs3)n2)cc1OC,-,-,12µM,.,15µM,-
CCOC(=O)c1cc(C)n(CC2CCC(C(=O)Nc3cccc(C)c3)CC2)c1C (configuration not stated),.,.,?,-,18µM,-
Cc1ccc(NC(=O)C(Cc2ccccc2)NS(=O)(=O)c2ccc3c(c2)CCC(=O)N3)cc1 (configuration not stated),.,.,-,-,-,-
CN1CCN(CCCNC(=O)Cn2c(-c3cccs3)cc3ccccc32)CC1,.,.,?,11µM,?,-
Cc1ccc(CN2CCSc3ccc(C(=O)N4CCN(c5ccccc5)CC4)cc32)cc1,.,.,-,?,?,-
Cc1ccc(C2C(=O)N(C3CCCCCC3)CC(=O)N2CCC2=CCCCC2)cc1 (configuration not stated),.,.,20.6µM,-,?,-
CCN(CC)c1ccc(/C=C2\CCC(/C=C(\C#N)C(=O)Nc3ccccc3F)=C2N2CCOCC2)cc1,-,-,2.3µM,-,6.5µM,-
COc1cc(NC(=O)CCn2c(=S)[nH]c3ccccc3c2=O)cc(OC)c1OC,-,?,-,-,-,-
CN1CCC(N2CCN(C3CN(Cc4ccccc4)S(=O)(=O)C3)CC2)CC1 (configuration not stated),-,-,-,-,-,-
CCn1c(SCC(=O)Nc2ccc(Br)cn2)nnc1C1CC1,-,-,-,-,-,-
COC(=O)N/N=C/c1cn(Cc2c(Cl)cccc2Cl)c2ccccc12,-,-,?,-,-,-
Cc1ccc(Cl)cc1N1CCN(S(=O)(=O)c2c(C)noc2C)CC1,-,-,?,-,?,-
SMILES,IL1B secr inh,D3 antag,DT40 TDP1 no CPT,ClpP mod,DT40 TDP1 CPT,DRD3 agonist
CC(C(=O)NCCCc1ccccc1)n1cccc1C(=O)c1ccccc1 (configuration not stated),-,-,?,-,?,-
COc1cc(CNc2ncnc3c2ncn3[C@H]2CN(CCc3ccccc3)C[C@@H](CO)O2)cc(OC)c1OC,-,?,?,-,?,-
COCCN(C(=O)Cc1cccs1)C(C(=O)NCc1ccc(OC)cc1)c1ccc(OC)cc1 (configuration not stated),-,-,?,-,?,-
Cc1ccc(Cl)cc1N1CCN(C(=O)CCS(=O)(=O)c2ccc3c(c2)oc(=O)n3C)CC1,.,.,16µM,-,?,-
COc1ccc2nc(C)cc(Nc3ccc(C)cc3)c2c1,?,-,?,.,5.8µM,-
CCOc1ccc(C(=O)c2cn(CC(=O)Nc3ccc4c(c3)OCO4)c3ccc(OC)cc3c2=O)cc1,.,.,?,-,?,-
Fc1c(F)c(F)c(/C=N/NC(=S)Nc2cccnc2)c(F)c1F,-102.5,-,18.4µM,.,?,-
CC1(C(=O)NCc2ccc(Cl)cc2)CCN1C(=O)Cc1cccs1 (configuration not stated),-,-,?,-,?,-
COc1ccc(C2(CNC(=O)/C=C\c3ccco3)CCCC2)cc1OC,-,-,29µM,-,18µM,-
CC1(OC(=O)CCc2ccccc2)C(=O)C=C2C=C(c3ccc(C#N)cc3)N(C3CCCC3)C=C2C1=O (configuration not stated),-,-,15µM,-,23µM,-
Cc1cc(N2CCN(c3ccc(F)cc3)CC2)n2nc(-c3ccc(Cl)cc3)nc2n1,.,.,-,-,-,-
COc1cc(/C=N/NC(=O)C23CC4CC(CC(C4)C2)C3)cc(Br)c1O,-,?,-,-,-,-
CN(C)CCCCOc1ccc(Br)cc1Cl,-,-,?,.,?,-
COc1ccc(C(CNC(=O)c2cccc(S(=O)(=O)N3CCCC(C)C3)c2)N(C)C)cc1 (configuration not stated),-54.8,-65.0,-,-,?,-
CCCS(=O)(=O)NCCc1sc2nc(-c3ccc(Cl)cc3)nn2c1C,.,.,8.2µM,-,5.17µM,-
Cc1cc2cc(CNC(=O)c3ccc(C)c([N+](=O)[O-])c3)ccc2[nH]1,-,-,10.3µM,-,20.6µM,-
CCOC(=O)c1cc(-c2ccccc2)n(CCCC(=O)Nc2ccc(C)cc2C)c1C,.,.,?,-,?,-
Cn1c2ccccc2c2cc(C(=O)NNC(=O)CCl)sc21,-132.6,-,9.2µM,.,3.66µM,-
COc1cc(C(=O)NC2CC(C)(C)CC(C)(C)C2)ccc1OC1CCN(C(C)=O)CC1,-,-,?,-,?,-
NC(=O)CC(NC(=O)c1ccc(Br)cc1)c1ccc(N2CCN(c3ccc(F)cc3)CC2)c([N+](=O)[O-])c1 (configuration not stated),-,?,23.1µM,-,25.9µM,-
COc1ccc(CCn2c(=S)[nH]c3cc(C(=O)N4CCOCC4)ccc3c2=O)cc1OC,-,-,18µM,.,?,-
CCOC(=O)[C@]12CCCC=C1N(Cc1ccccc1)C(=O)[C@H](CC(=O)NCc1ccccc1)C2,-,-,?,-,?,-
Nc1c(-c2ccc3c(c2)OCCO3)oc2ccccc2c1=O,-,-,?,-,-,-
CCc1ccc(-c2nc(SCC(=O)NCCOC)c(-c3ccc(C)cc3)[nH]2)cc1,.,.,?,28µM,-,-
Cc1cccc(NC(=O)CSCC(=O)Nc2ccccc2N2CCCCC2)c1,-,-,?,.,-,-
COc1ccc(CCNC(=O)c2cc(S(=O)(=O)N3CCCCC3)c[nH]2)cc1OC,-,-,-,-,-,-
Cc1ccc(NC(=O)Nc2nc3c(s2)CCCCCC3)cc1C,.,.,13µM,-,13µM,-
Cc1ccc(CNc2ncnc3c2cnn3C2CCCCO2)cc1 (configuration not stated),-,-,-,.,-,-

# Compound activity deposited in PubChem by National Center for Advancing Translational Sciences (NCATS).
